# Screens from PubChem BioAssay.
# The sample as a whole holds a higher share of hits than the screen did.
# CHX counter = affects cycloheximide protein synthesis inhibition readout, counter-screen; cell reporter, cycloheximide protein synthesis inhibition counterscreen; max response, %; 300,000 compounds, 12% hits; in the data active means max response mostly above about 13%, no sharp cut-off; inactive means mostly below about 14%; further: read at 38.3 µM for the half of the compounds with a filed dose; 0% is about no effect
# SARS PLP yeast = inhibitors of SARS-CoV papain-like protease in yeast; 330,000 compounds, 0.19% hits; S. cerevisiae expressing SARS-CoV PLpro, growth rescue; Potency, µM (highest dose often 32.9 µM), without a hit: at the top dose activity, positive = growth rescue, actives largely listed as activators; further: potency means the concentration at half of the fitted maximal effect; 0% is about no effect; nearly all actives have a fitted effect of over 55% in size
# Tb PYK inh = inhibitors of Trypanosoma brucei pyruvate kinase. Potency, µM (doses to about 76.8 µM), without a hit: top-dose activity, negative = inhibition, hits mostly inhibitors. 410,000 compounds, 0.12% hits. TbPYK enzyme, Kinase-Glo Plus ATP luminescence, 45 min. Q57TT1; active means well fitted curve in the direction sought with a large enough effect; inconclusive means small, poorly fitted or top-dose-only effect, or another doubt; inactive means no such curve, though single readings can be large; an effect the other way counts as inactive or inconclusive; further: potency means the concentration at half of the fitted maximal effect; on the % scale 0 is the no-effect control and ±100 the full control effect; nearly all actives have a fitted effect of over 50% in size
#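 Assay buffer: 50 mM TEA pH 7.2, 100 mM KCl, 10 mM MgCl2, 0.05% BSA, 0.01% Tween-20. Pyruvate kinase from T. brucei plus substrate met compound, then ADP (130 uM final). Luminescence was read post 45 min RT.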
# NS1 function inh = influenza NS1 inhibition; Potency, µM (titrated, usually from 46.1 µM), without a hit: at the highest dose activity, positive = more growth; 270,000 compounds, 0.4% hits; AID 2326; further: potency means the concentration at half of the fitted maximal effect; actives are rising curves; nearly all actives have a fitted effect of over 50% in size
#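 Growth recovery, yeast-based: influenza A NS1 expressed in S. cerevisiae causes slow growth, and suppressors are detected by OD600. The parent strain without NS1 is used as positive control.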
# Shiga toxin inh = inhibitors of Shiga toxin in Vero cells; Vero cells, Shiga toxin protein synthesis inhibition reporter; inhibition, % at 38.7 µM; 290,000 compounds, 9.2% hits; AID 2315; in the data active means inhibition mostly above about 28%, no sharp cut-off; inactive means mostly below about 43%; further: 0% is about no effect
# LmPK inhibitor = inhibitors of Leishmania mexicana pyruvate kinase | purified LmPK, Kinase-Glo ATP luminescence, 1 h | Potency, µM (titrated, usually from 57.5 µM), without a hit: at the highest dose activity change, negative = inhibition, usual class: inhibitors | 290,000 compounds, 0.37% hits | AID 1721; active means well fitted curve in the direction sought with a large enough effect; inconclusive means small, poorly fitted or top-dose-only effect, or another doubt; inactive means no such curve, though single readings can be large; an effect the other way counts as inactive or inconclusive; further: potency means the concentration at half of the fitted maximal effect; on the % scale 0 is the no-effect control and ±100 the full control effect
# Target sequence (Q27686 whole entry, looked up): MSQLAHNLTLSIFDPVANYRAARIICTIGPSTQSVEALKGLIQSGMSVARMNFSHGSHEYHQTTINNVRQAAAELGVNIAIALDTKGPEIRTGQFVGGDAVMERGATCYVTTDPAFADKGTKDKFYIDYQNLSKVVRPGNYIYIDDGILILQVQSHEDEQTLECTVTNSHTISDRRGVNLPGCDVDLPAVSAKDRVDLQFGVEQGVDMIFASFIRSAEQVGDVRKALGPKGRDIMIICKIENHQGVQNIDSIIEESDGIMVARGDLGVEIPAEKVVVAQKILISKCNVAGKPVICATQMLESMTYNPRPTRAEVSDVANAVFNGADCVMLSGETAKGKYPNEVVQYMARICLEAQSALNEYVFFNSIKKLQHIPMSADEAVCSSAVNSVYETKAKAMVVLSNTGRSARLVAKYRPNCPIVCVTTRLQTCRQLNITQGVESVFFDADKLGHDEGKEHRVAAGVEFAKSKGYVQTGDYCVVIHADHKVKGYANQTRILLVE
#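 qHTS format; LmPK 0.1 nM; substrates PEP 0.5 mM and ADP 0.1 mM. One-hour room-temperature incubation, then coupled luciferase luminescence; 0.5 nM enzyme wells mark activation.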
# Starred values were filed as active, the others as inactive; ? = inconclusive; . = no result given; [ ] = dose if it differs, or a comment. Unless noted, the call rests on the fitted dose curve.
SMILES,CHX counter,SARS PLP yeast,Tb PYK inh,NS1 function inh,Shiga toxin inh,LmPK inhibitor
CC1(Oc2ccccc2-c2ccn[nH]2)CCN(Cc2ccc(OC(F)(F)F)cc2)C1 (centres undefined),.,.,-0.2%,.,.,.
COc1ccc(-c2csc(NC(=O)CSc3n[nH]c(C)n3)n2)cc1,31.2*,-3.1%,0.0%,12.1%,107.6*,3.4%
Cc1ccc(C)c(S(=O)(=O)Nc2cc(SCC(=O)O)c(O)c3ccccc23)c1,13.7*,-22.5%,15.8µM*,-25.6%,-1.5,14.1µM*
CCc1ccc2[nH]c(C(=O)Nc3ccc4c(c3)OCO4)cc2c1,19.3*,-1.4%,-4.9%,14.7%,47.5,4.8%
COc1ccc(/C=C2\CCn3c2nc2ccccc2c3=O)cc1OC,28.5*,3.8%,-1.0%,6.1%,21.3,-1.9%
CC(=O)Nc1ccc(S(=O)(=O)Nc2ccc(C)c([N+](=O)[O-])c2)cc1,-4.6,0.4%,-2.7%,.,10.0,3.2%[11.5 µM]
COc1ccc(OCC(CO)N2CCN(c3ccccc3)CC2)cc1 (centres undefined),.,.,5.5%,.,.,.
Nc1ncnc2c1nc(Br)n2C1O[C@H]2COP(=O)(O)O[C@@H]2C1O (some centres undefined),.,.,.,3.8%,.,.
O=c1cc(N2CCOCC2)cnn1-c1ccccc1,39.8*,15.0%,-0.9%,9.8%,72.6*,-6.0%
CC(Sc1nnc(-c2cccnc2)o1)C(=O)NC1CCCC1 (centres undefined),.,1.6%,3.3%,.,.,.
CC(=O)/C(N=Nc1ccc2c(c1)OCCO2)=C(\C)O,81.6*,-3.1%,-13.9%,.,135.6*,-1.0%
COc1ccc2c(c1OC)C(=O)OC2Nc1nc(-c2cc3cc([N+](=O)[O-])ccc3oc2=O)cs1 (centres undefined),8.1,5.4%,0.1%,-6.4%,-2.9,-0.5%
COc1ccccc1OCC(=O)OC/C(O)=C(\C#N)c1nc2ccccc2[nH]1,15.6*,16.5%,-11.0%,?,10.1,-1.0%
O=C(CSc1nnc(-c2ccco2)n1Cc1ccccc1)c1ccc(F)cc1,36.2*,16.2%,-25.9%,?,60.2*,4.6%
CC(/C=C/c1ccccc1)=N/NC(=O)c1cccc(Br)c1,19.5*,-2.9%,2.5%,-1.9%,111.3,2.3%
[O-]/[N+](=C\c1ccncc1)c1ccc(Br)cc1,17.4*,-3.9%,-22.6%,-80.2%,39.4,-1.1%
COc1cccc(NC(=O)c2cccc(C(=O)Nc3cccc(OC)c3)c2)c1,6.7,-0.2%,-3.9%,-2.5%,1.2,-7.7%
CC(C)[C@@H](CO)NC(=O)c1ccc2c3n(nc2c1)-c1ccccc1CO3,36.7*,-5.2%,-23.8%,1.3%,50.0*,14.1µM*
Cc1cccc(C)c1NC(=O)c1cc2sccc2n1Cc1ccc(F)cc1,.,.,-12.9%,.,.,.
O=C1C(SCCO)=C(SCCO)C(=O)c2ccccc21,.,.,3.98µM*,-36.4%,.,.
CCOC(=O)C1(Cc2cccc(OC)c2)CCCN(Cc2cc(OC)c(O)c(OC)c2)C1 (centres undefined),12.1,10.3%,-2.0%,13.0%,-8.5,1.4%
COc1ccc(/C=C/C(=O)Nc2ccccc2C(=O)NCC(c2ccc(OC)cc2)N(C)C)cc1 (centres undefined),10.0,0.1%,2.2%,-20.8%,39.5*,-1.7%
COc1cccc(-n2ccnc2SCC(=O)Nc2nccs2)c1,21.4*,4.9%,-7.1%,-5.4%,42.3,2.0%
CCCCNC(=O)COC(=O)c1c2c(nc3ccccc13)CCC2,-2.7,-0.8%,-2.6%,24.6%,22.6,2.7%
CCCOc1ccc(C(=O)Nc2cc3nn(-c4ccc(CC)cc4)nc3cc2C)cc1,.,.,-1.0%,.,.,.
SMILES,CHX counter,SARS PLP yeast,Tb PYK inh,NS1 function inh,Shiga toxin inh,LmPK inhibitor
COc1cccc(-c2noc(-c3ccc4c(c3)OCO4)n2)c1,3.4,-3.5%,-26.8%,.,16.6,-19.6%
Cc1ccc(C(=O)Nc2ccc3c(c2)OCO3)cc1NC(=O)c1ccco1,26.6*,-0.2%,0.0%,.,74.4*,3.0%
O=C(COC(=O)c1ccccc1[N+](=O)[O-])NCCCc1ccccc1,37.7*,1.1%,1.5%,-4.3%,70.3*,-6.6%
CC(O)[C@H]1CNC(=O)C(=O)N1CCCCC1CCCCC1 (some centres undefined),-5.4,-1.9%,0.3%,-5.7%,-4.1,-0.2%
COc1ccc(C)cc1NC(=O)CCc1c(C)nn(-c2ccc(N3CCCCC3)nn2)c1C,18.3*,-6.9%,-10.3%,?,45.3,-0.6%
CCn1c2ccccc2c2cc(CN3CCN(Cc4ccc(Br)cc4)CC3)ccc21,.,.,2.0%,.,.,.
